PubChem BioAssay AID2153 (The Scripps Research Institute Molecular Screening Center, 2009)
The campaign covered roughly 2,400 compounds. About 2,000 (83%) were called active.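 How the source made its calls: active means inhibition above the solvent-only control well mean plus 3 SD, limit set per screening run (cut at about 23% in these data); inactive means the rest.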 So high a share suggests a set chosen from earlier hits. The list is a sample of the results.

Molecular target: Guanyl-specific ribonuclease T1 (Aspergillus oryzae (strain ATCC 42149 / RIB 40)) (UniProt P00651)
Assay: RNase T1 inhibitors, counter-screen for TPT1 inhibitor project, biochemical, fluorescence polarization (AID 2153);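 further: plate controls were DMSO wells with enzyme for no effect and wells without RNase T1 for full effect; inhibitors block cleavage so intact labeled substrate keeps polarization high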
Conditions: RNase T1 cleavage, 1536-well, at 5 µM, stronger effect = higher value

Sequence of Guanyl-specific ribonuclease T1 (Aspergillus oryzae (strain ATCC 42149 / RIB 40)) (P00651 whole entry, looked up): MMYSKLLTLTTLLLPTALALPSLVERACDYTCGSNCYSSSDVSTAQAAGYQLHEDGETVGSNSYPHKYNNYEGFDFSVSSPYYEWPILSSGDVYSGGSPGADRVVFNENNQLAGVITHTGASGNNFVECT

Row | Compound | inhibition
1 | CN=c1scc(-c2cc(OC)ccc2OC)n1/N=C/c1c(C)[nH]c2ccccc12 | 32.1% (active)
2 | CCCOc1ccc(Cn2c(O)cc(=O)[nH]c2=O)cc1 | 30.3% (active)
3 | CSC1=N/C(=C\C=C\c2cccs2)C(=O)S1 | 64.5% (active)
4 | CCN(CC)c1ccc(/C=N/Nc2nc(C)cc(C)n2)c(O)c1 | 44.9% (active)
5 | CCOC(=O)/C(C#N)=C/c1ccc(N2CCN(Cc3ccccc3)CC2)cc1 | 92.8% (active)
6 | Cc1ccc(N=C2NC(=O)/C(=C/C=C/c3ccco3)S2)cc1C | 30.5% (active)
7 | CCOC(=O)c1c(NC(=S)Nc2ccccc2)sc2c1CCN(C)C2 | 54% (active)
8 | Cn1ccc(=NC=C(C#N)C#N)c2ccccc21 | 31.9% (active)
9 | Cc1cc(/C=C2/SC(=O)N(CC(=O)N3CCCC3)C2=O)ccc1N1CCOCC1 | 78.1% (active)
10 | N#C/C(=C/c1ccc(N2CCOCC2)o1)C(=O)N1CCOCC1 | 178% (active)
11 | COc1cc(N2CCCC2)c(OC)cc1/C=C(/C#N)c1cccc(Br)c1 | 91.3% (active)
12 | Cn1c2ccccc2c2cc(/C=C(\NC(=O)c3ccccc3)C(=O)NCC(=O)O)ccc21 | 92.9% (active)
13 | CCOC(=O)C1=C(C)Nc2sc(C(=O)c3ccc(Br)cc3)c(N)c2C1c1ccc(C(=O)OC)cc1 (configuration not stated) | 37.3% (active)
14 | Cc1nc2ccccc2nc(=O)c1NNc1ccc([N+](=O)[O-])cc1 | 47.2% (active)
15 | COc1cc(/C=C(\C#N)c2nc3c(s2)CC(C)CC3)ccc1O (configuration not stated) | 125% (active)
16 | O=C(CN1C(=O)c2ccccc2C1=O)NCc1ccc(C(=O)O)cc1 | 15.9% (inactive)
17 | CCN1/C(=C/c2ccc3ccc(C)cc3[n+]2CC)Sc2ccccc21 | 59.6% (active)
18 | N#CC1=C(N)Oc2c(sc3ccccc23)C1c1ccco1 (configuration not stated) | 76.9% (active)
19 | Cc1ccc2[nH]c(=O)c(CN3CCCCC3)c(-c3ccccc3)c2c1 | 3.06% (inactive)
20 | O=[N+]([O-])c1ccc(N/N=C/c2ccccc2)cc1 | 52.2% (active)
21 | CCC(c1nnnn1Cc1ccco1)N(Cc1cc2cc(OC)ccc2[nH]c1=O)C1CCCCC1 (configuration not stated) | 17.9% (inactive)
22 | CCN(CC)c1ccc2cc(C(N)=O)/c(=N\NC(=O)c3ccncc3)oc2c1 | 135% (active)
23 | COc1cc(/C=C2/SC(=S)N(Cc3ccccc3)C2=O)cc(OC)c1O | 108% (active)
24 | Cc1ccc(-c2nn(-c3ccccc3)cc2/C=C2\SC(=S)N(CCCCCC(=O)O)C2=O)o1 | 73.6% (active)

Row | Compound | inhibition
25 | Cc1ccc(CSCC2Nc3ccc(C(=O)N4CCN(c5ccc(F)cc5)CC4)cc3NC2=O)cc1 (configuration not stated) | 22.8% (active)
26 | CN1/C(=c2/s/c(=C3/C(=O)N(c4ccccc4)NC3=Nc3ccccc3)n(C)c2=O)C(C)(C)c2ccccc21 | 92.8% (active)
27 | CCOc1ccc(-n2c(O)c(/C=N/c3ccnn3Cc3ccncc3)c3ccccc3c2=O)cc1 | 92% (active)
28 | CCOC(=O)c1c(CC(C)C)csc1/N=C/C1=C(O)CCCC1=O | 17.9% (inactive)
29 | COc1cc2c(cc1O)[C@H](Cc1ccc(Oc3cc(C[C@@H]4NCCc5cc(OC)c(O)cc54)ccc3O)cc1)NCC2 | 44.2% (active)
30 | CN(C)CCCn1c(N)c(C#N)c2nc(C#N)c(C#N)nc21 | 58.9% (active)
31 | O=C(NNc1c2ccccc2nc2ccccc12)c1cc2ccccc2cc1O | 46.8% (active)
32 | Nc1nonc1-n1nnc(C(=O)N/N=C/c2cc(Br)ccc2O)c1CSC1=NCCS1 | 41.6% (active)
33 | Cc1cc(O)c(C(=O)/C=C/c2c(F)c(F)c(F)c(F)c2F)c(=O)o1 | 81.2% (active)
34 | CCOc1ccc2nc(/N=C/c3nc(-c4ccccc4)oc3O)sc2c1 | 65.4% (active)
35 | Oc1ccc(/C=N/Nc2nc(-c3ccccc3F)nc3ccccc23)c(O)c1 | 41.4% (active)
36 | COc1cc(/C=C2/C(=O)NN(c3cccc(Cl)c3)C2=O)cc(Br)c1O | 150% (active)
37 | CCOC(=O)/C(C#N)=C/c1ccc(N2CCCCC2)cc1 | 129% (active)
38 | Cc1ccc2cc(/C=N/Nc3ccc(C(=O)O)cc3)c(Cl)nc2c1 | 46.9% (active)
39 | CN(C)c1ccc(/C=C2\NC(=S)N(Cc3ccccc3)C2=O)cc1 | 144% (active)
40 | CN1C(=O)/C(=C\c2ccc(-c3ccccc3)o2)SC1=S | 96.2% (active)
41 | O=C(/C=C/c1ccc(N2CCOCC2)cc1)c1ccccc1 | 91.3% (active)
42 | CN1/C(=C\C=C2\N=C(c3ccc(F)cc3)OC2=O)C(C)(C)c2ccccc21 | 140% (active)
43 | CCOc1cc(/C=C(\C#N)c2nc(-c3cccs3)c(NC(C)=O)s2)ccc1O | 95.6% (active)
44 | CCN(CC)C(=O)CSC(Nc1cccc(F)c1)=C(C#N)C#N | 61.1% (active)
45 | Cc1cccn2c(=O)c(/C=C3\SC(=S)N(CC(C)C)C3=O)c(NCCCOC(C)C)nc12 | 131% (active)
46 | CCN1/C(=C\c2ccc3ccccc3[n+]2CC)Sc2cc(C)ccc21 | 88.3% (active)
47 | Cc1cccc(COc2ccccc2/C=N/Nc2ccc([N+](=O)[O-])cc2)c1 | 98.6% (active)
